In PubChem BioAssay AID588727 (Southern Research Specialized Biocontainment Screening …, 2011):
The campaign covered roughly 350,000 compounds. About 450 (0.13%) were called active. The rule behind the calls is not given here. These entries were drawn from the full list. Results with a measured potency or affinity are listed apart.

Experiment: inhibitors of VEEV TC-83 cytopathic effect, confirmation, Vero cells (AID 588727)
Settings: VEEV TC-83 cytopathic effect inhibition, at 20 µM
[1] = stronger effect = higher value unless noted
[2] = measured here: 10K pilot screen inhibition, stronger effect = higher value

**Q.** With `CCCOC1(NC(=O)c2ccccc2)C(C)=CC(=O)C=C1C` as the compound, how does the inhibition [1] read?
**A.** inactive

**Q.** Which inhibition [1] does the source give for `CC1CC(C)CN(S(=O)(=O)c2ccc(C(=O)N3CCN(c4ccccc4)CC3)cc2)C1` (configuration not stated) here?
**A.** 1.42% (inactive)

**Q.** For `CCOc1ccc(NS(=O)(=O)c2ccc(C(=O)N(C)CC(=O)Nc3ccc(OC)cc3)cc2)cc1`, which inhibition [1] is on record?
**A.** 4.36% (inactive)

**Q.** Which inhibition [1] does the source give for `Cc1ccc(-n2c(SCC(=O)O)nc3sc4c(c3c2=O)CC(C)(C)SC4)cc1` here?
**A.** 0.39% (inactive)

**Q.** For `CCN1C(=O)/C(=C/c2cn(-c3ccccc3)nc2-c2cccnc2)SC1=S`, which inhibition [1] is on record?
**A.** 0.65% (inactive)

**Q.** Which inhibition [1] does the source give for `O=C(COc1ccccc1)Nc1nc2c(s1)CCCC2` here?
**A.** 3.03% (inactive)

**Q.** Which inhibition [1] does the source give for `COc1ccc(OCC(=O)Nc2nc3c(s2)CCCC3)cc1` here?
**A.** 5.92% (inactive)

**Q.** With `CC1CCc2nc(NC(=O)Cc3cccs3)sc2C1` (configuration not stated) as the compound, how does the inhibition [1] read?
**A.** 4.77% (inactive)

**Q.** Which inhibition [1] does the source give for `O=C(CCCc1cccs1)Nc1nc2c(s1)CCCC2` here?
**A.** 5.78% (inactive)

**Q.** With `CCOC1CCCC(n2cnc3c(=S)nc[nH]c32)O1` (configuration not stated) as the compound, how does the inhibition [1] read?
**A.** 2.72% (inactive)

**Q.** With `CCCC(=O)Nc1ccc(NC(=O)c2cccc(OC)c2)cn1` as the compound, how does the inhibition [1] read?
**A.** 0.41% (inactive)

**Q.** Which inhibition [1] does the source give for `COc1ccccc1CCC(=O)OCC(=O)NC1CC1` here?
**A.** 2.29% (inactive)

**Q.** With `CCN(CC)S(=O)(=O)c1ccc(C2=NOC3(C2)N(C)c2ccccc2C3(C)C)cc1` (configuration not stated) as the compound, how does the inhibition [1] read?
**A.** 8.77% (inactive)

**Q.** Which inhibition [1] does the source give for `CC1=NOC2(C1)N(C)c1ccccc1C2(C)C` (configuration not stated) here?
**A.** 0.08% (inactive)

**Q.** With `CCn1c(SCC(=O)OC)nnc1-c1ccncc1` as the compound, how does the inhibition [1] read?
**A.** 0.14% (inactive)

**Q.** With `COc1cccc(CC(=O)OCC(=O)NC(C)c2ccc(F)cc2)c1` (configuration not stated) as the compound, how does the inhibition [1] read?
**A.** 4.67% (inactive)

**Q.** With `Cc1cc(-c2nnc(SCCC(=O)Nc3ccccc3)o2)no1` as the compound, how does the inhibition [1] read?
**A.** 0.79% (inactive)

**Q.** With `O=C(CSc1nnnn1C1CC1)Nc1ccc(S(=O)(=O)N2CCOCC2)cc1` as the compound, how does the inhibition [1] read?
**A.** 1.19% (inactive)

**Q.** Which inhibition [1] does the source give for `COc1ccc(/C=C/c2c([N+](=O)[O-])c(=O)n(C)c(=O)n2C)cc1` here?
**A.** 0.41% (inactive)

**Q.** For `CN(C)c1ccc(/C=C/c2c([N+](=O)[O-])c(=O)n(C)c(=O)n2C)cc1`, which inhibition [1] is on record?
**A.** 0.74% (inactive)

**Q.** For `Cc1ccc(S(=O)(=O)Nc2cccc(C(=O)N3CCOCC3)c2)cc1`, which inhibition [1] is on record?
**A.** inactive

**Q.** Which results are given for `Cc1cc(C)cc(NC(=O)CSc2nc3ccccc3nc2N2CCCCC2)c1`?
**A.** inhibition (stronger effect = higher value): 3.44% (inactive); inhibition [2]: 1.42%

**Q.** Which inhibition (stronger effect = higher value) does the source give for `Cc1cc(C)cc(NC(=O)CSc2nc3ccccc3nc2N2CCCC2)c1` here?
**A.** 4.9% (inactive)

**Q.** What about the inhibition [2] of the same compound?
**A.** 0.985%

**Q.** Which inhibition [1] does the source give for `CCc1ccc(C(C(=O)NC2CCCC2)N(C(=O)c2csnn2)C2CC2)cc1` (configuration not stated) here?
**A.** 0.43% (inactive)

**Q.** Which inhibition [1] does the source give for `CCN(CC)S(=O)(=O)c1ccc(OC)c(NS(=O)(=O)c2ccc(F)cc2)c1` here?
**A.** inactive
